According to PubChem BioAssay AID623870 (Broad Institute, 2012):
About 2,600 (0.67%) of roughly 390,000 compounds were called active. The sample as a whole holds a higher share of actives than the screen did. Unmarked numbers belong to inactive results.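 Rule for the calls: active = mean inhibition of replicates at least 50% and at least half of replicates each reaching 50%; inconclusive = half or more replicates reach 50% but mean below 50%; inactive = the rest.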

What follows are molecules tested against Transforming acidic coiled-coil-containing protein 3 (Homo sapiens) (UniProt Q9Y6A5) (assay: inhibitors of ARNT PAS-B binding to TACC3 – biochemical, AlphaScreen, single concentration, primary screen (AID 623870;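 note: 0% = complete ARNT plus TACC3 wells and 100% = ARNT alone without TACC3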)). Conditions: AlphaScreen His-ARNT PAS-B/GST-TACC3 binding, luminescence; at 9.99 µM; active compounds read high; TACC3 fragment carries E629A point mutation.
Molecule `NC(=O)C1CCN(C(=O)COc2cccc3cccnc23)CC1` has an inhibition of -5.01%. Molecule `Cc1ccc(S(=O)(=O)Nc2ccc3c(c2)C(=O)N([C@H](C)CO)C[C@H](C)[C@H](CN(C)C(=O)Nc2ccc4c(c2)OCO4)OCCCC[C@@H](C)O3)cc1` has an inhibition of -0.754%. In the case of `O=C(CCCO)N/N=C/c1cc(Br)ccc1O`, the inhibition was 80.7% (active). In the case of `CNC(=S)N/N=C/c1ccc(N2CCOCC2)s1`, the inhibition was 46.8% (active). `COc1ccc(NC(=O)Nc2ccc3c(c2)C(=O)N([C@H](C)CO)C[C@H](C)[C@H](CN(C)S(=O)(=O)c2ccc(OC)cc2)O3)cc1` was tested, and the inhibition was 8.74%. In the case of `C[C@H]1CN([C@@H](C)CO)C(=O)c2cccc(NC(=O)Nc3ccccc3)c2O[C@H]1CN(C)Cc1ccc(C(F)(F)F)cc1`, the inhibition was 7.66%. `C[C@@H]1CN([C@@H](C)CO)C(=O)c2cc(-c3cccc(F)c3)cnc2O[C@@H]1CN(C)Cc1ccccc1` gave an inhibition of 1.97%. `N#C[C@@H]1[C@@H](c2ccc(-c3cccnc3)cc2)[C@H](CO)N1C(=O)Nc1ccc(F)cc1` showed an inhibition of -8.19%. In the case of `Cc1ccc(Oc2ccc3c(c2)C(=O)N(c2cccc4cccnc24)C3=O)cc1`, the inhibition was 1.71%. For `C[C@H](CO)N1C[C@H](C)[C@@H](CN(C)C)OCCCC[C@H](C)Oc2ccc(NC(=O)C3CCCCC3)cc2C1=O`, the inhibition was -2.97%. With `C[C@H](CO)N1C[C@H](C)[C@@H](CN(C)C)Oc2ccc(NS(=O)(=O)c3cccs3)cc2C1=O` the inhibition was -4.47%. In the case of `C[C@@H]1CN([C@H](C)CO)C(=O)c2cc(NC(=O)Nc3ccccc3)ccc2O[C@@H](C)CCCCO[C@@H]1CN(C)S(=O)(=O)c1ccc(F)cc1`, the inhibition was -3.52%. With `COc1ccc(NC(=O)N(C)C[C@H]2OCCCC[C@@H](C)Oc3ccc(NS(=O)(=O)c4ccc(F)cc4)cc3C(=O)N([C@H](C)CO)C[C@H]2C)cc1` the inhibition was -5.89%. `CC(c1ccccn1)N(CCN(C)C)C(=S)Nc1ccccc1F` (centres undefined) was tested, and the inhibition was 56.1% (active). In the case of `Cc1ccc(C(=O)Nc2ccc(C)c(S(=O)(=O)N(C)C)c2)s1`, the inhibition was -4.57%. For `Cc1n[nH]c(=O)nc1N/N=C/c1cccs1`, the inhibition was 67.8% (active). Molecule `Cc1ccc(Cc2nnc(SCC(=O)Nc3ccccc3C)[nH]c2=O)cc1` has an inhibition of -1.06%. For `COc1ccc(CN(C)C[C@H]2Oc3c(NC(=O)c4ccncc4)cccc3C(=O)N([C@H](C)CO)C[C@@H]2C)cc1`, the inhibition was -4.67%. For `CC=Cc1ccc2n(c1=O)C[C@@H]1[C@@H](CO)[C@H](C(=O)NCC)[C@H]2N1CCC(F)(F)F` (mixture of isomers), the inhibition was -2.83%. In the case of `CNC(=O)C[C@H]1CC[C@H]2[C@H](COc3ccc(NC(=O)c4cc(C)on4)cc3C(=O)N2C)O1`, the inhibition was 8.66% (active). `CCN(/N=C/c1ccccc1)c1cc(=O)n(C)c(=O)[nH]1` was tested, and the inhibition was 6.16% (active). For `Cc1ccccc1NC(=O)CSc1ccc2nnc(-c3ccccn3)n2n1`, the inhibition was 48% (active). With `CCOc1ccc(N/C(N)=N/c2nc(C)c(C)c(=O)[nH]2)cc1` the inhibition was -20.7%. With `O=C(NCCCn1ccnc1)C(=O)NCC1OCCN1S(=O)(=O)c1cc(F)ccc1F` (centres undefined) the inhibition was 60.2% (active). `Oc1c(CN2CCCC2)cc(COCc2ccccc2)c2cccnc12` was tested, and the inhibition was 64.5% (active). In the case of `CCOc1cc(CNCc2ccccn2)ccc1OCC(=O)NC(C)(C)C`, the inhibition was 36.2%. In the case of `CCOc1cc(/C=N/n2cnnc2)c(Br)cc1O`, the inhibition was 7.91%. With `Cc1noc(C)c1NC(=O)Nc1ccc2c(c1)C(=O)N([C@H](C)CO)C[C@H](C)[C@H](CN(C)Cc1ccc(C(=O)O)cc1)OCCCC[C@H](C)O2` the inhibition was -1.31%. `O=C(COC(=O)CCCN1C(=O)c2cccc3cccc(c23)C1=O)NC1CCS(=O)(=O)C1` (centres undefined) showed an inhibition of 7.07%. Molecule `CC(C)NC(=O)N(C)C[C@H]1Oc2cc(C#Cc3ccccn3)ccc2S(=O)(=O)N([C@H](C)CO)C[C@@H]1C` has an inhibition of -1.38%. Molecule `O=C(C[C@H]1C[C@@H]2c3cc(NC(=O)C4CCOCC4)ccc3O[C@@H]2[C@H](CO)O1)NCC1CC1` has an inhibition of -7.92%. `O=C(O)c1ccc(/C=N/Nc2nc(N3CCCCC3)nc(N3CCCCC3)n2)cc1` was tested, and the inhibition was 45% (active). For `C[C@H]1CN([C@@H](C)CO)C(=O)c2cc(-c3ccccc3F)cnc2O[C@@H]1CN(C)C`, the inhibition was 6.21%. `C[C@H]1CN([C@@H](C)CO)C(=O)c2cc(C3=CCCC3)cnc2O[C@@H]1CN(C)C(=O)c1ccccc1` was tested, and the inhibition was -1.02%. `Cc1ccc(S(=O)(=O)N(C)C[C@H]2Oc3c(NC(=O)C4CC4)cccc3C(=O)N([C@@H](C)CO)C[C@@H]2C)cc1` gave an inhibition of -6.68%. In the case of `COc1ccccc1Nc1nc(N)nc(CSC(=S)N2CCOCC2)n1`, the inhibition was 0.944%. With `C[C@H]1CN([C@@H](C)CO)C(=O)Cc2cc(NC(=O)Nc3cccc4ccccc34)ccc2O[C@@H]1CN(C)C` the inhibition was -6.19%. Molecule `Cn1c(SCC(=O)C(C)(C)C)nnc1-c1ccccn1` has an inhibition of 13.6%. In the case of `CCCC(NC(=O)c1ccco1)c1nc2ccccc2[nH]1` (centres undefined), the inhibition was -4.8%. For `C[C@H]1CN([C@@H](C)CO)C(=O)c2c(c3ccccc3n2C)-c2ccccc2CO[C@H]1CN(C)S(=O)(=O)c1ccc(C#N)cc1`, the inhibition was 11.3%. With `CNC(=O)C(=O)N/N=C/c1ccccn1` the inhibition was 57.1% (active). For `Nc1nnnn1/N=C/c1cccs1`, the inhibition was 3.88%. In the case of `COc1ccc(Nc2ncc(C(=O)N3CCN(c4ccccc4OC)CC3)c3ccccc23)cc1`, the inhibition was 1.33%. In the case of `Cc1ccc(-c2ccc(/C=C(\C#N)C(N)=S)o2)c([N+](=O)[O-])c1`, the inhibition was 1.03%. For `CC[C@]1(O)C[C@@H]2CN(CCc3c([nH]c4ccccc34)[C@@](C(=O)OC)(c3cc4c(cc3OC)N(C)[C@H]3[C@@](O)(C(=O)OC)[C@H](OC(C)=O)[C@]5(CC)C=CCN6CC[C@]43[C@@H]65)C2)C1`, the inhibition was 16%. `C[C@@H]1CN([C@H](C)CO)C(=O)Cc2cc(NC(=O)CCCN(C)C)ccc2O[C@H]1CN(C)CC1CCCCC1` was tested, and the inhibition was 0.403%. `Cc1ccc(S(=O)(=O)Nc2ccc3c(c2)CC(=O)N([C@@H](C)CO)C[C@@H](C)[C@@H](CN(C)S(=O)(=O)c2ccccc2)O3)cc1` gave an inhibition of -1.52%. With `COc1ccccc1NC(=O)N(C)C[C@@H]1Oc2ncc(C#CCC(C)C)cc2C(=O)N([C@@H](C)CO)C[C@@H]1C` the inhibition was -5.04%. For `O=C(N[C@@H]1CC[C@H](CCn2cc(-c3ccccc3)nn2)O[C@H]1CO)c1cnccn1`, the inhibition was 4.06%. Work on `C[C@@H]1CCCCO[C@H](CN(C)C(=O)CCC(F)(F)F)[C@H](C)CN([C@H](C)CO)C(=O)c2cc(NC(=O)NC3CCCCC3)ccc2O1` yielded an inhibition of -7.47%. Molecule `CCCN1[C@@H]2c3ccc(-c4ccccc4OC)c(=O)n3C[C@H]1[C@H](CO)[C@H]2C(=O)NCc1ccccn1` has an inhibition of -0.436%. With `Cc1ccccc1S(=O)(=O)N1C[C@H](O)COC[C@H]2O[C@H](CC(=O)N3CCCCC3)CC[C@@H]21` the inhibition was 1.95%. In the case of `COc1ccccc1-c1cccc(-c2nc(C(=O)N3CCN(C)CC3)cc3c2[C@H](CCO)N([S@@](=O)C(C)(C)C)C3)c1`, the inhibition was 51.3% (active). Molecule `C[C@@H]1CN([C@@H](C)CO)C(=O)Cc2cc(NC(=O)Nc3ccc(F)cc3)ccc2O[C@@H]1CN(C)C(=O)NC1CCCCC1` has an inhibition of 0.811%. `O=C(C[C@@H]1CC[C@@H]2[C@H](COC[C@@H](O)CN2Cc2ccc(F)cc2)O1)NCc1ccncn1` was tested, and the inhibition was -1.34%. For `O=C(CSc1ccc(-c2ccccn2)nn1)Nc1ccccc1`, the inhibition was 58.5% (active). Molecule `Cn1c(N)c(C(=O)COC(=O)COc2ccc(Cl)cc2)c(=O)n(C)c1=O` has an inhibition of 2.04%. In the case of `C[C@@H]1CN([C@H](C)CO)S(=O)(=O)c2ccc(C#CCN(C)C)cc2O[C@@H]1CN(C)C(=O)CN(C)C`, the inhibition was -1.64%. `CCN(C[C@@H]1[C@H](c2ccccc2)[C@@H](CO)N1CC1CC1)C(=O)c1ccccn1` showed an inhibition of 1.43%. For `Oc1ccc(Br)cc1/C=N/Nc1ccccn1`, the inhibition was 44.2% (active). `CCS(=O)(=O)N1CCCCN2[C@@H](CO)[C@@H](c3ccc(-c4ccccc4)cc3)[C@@H]2C1` gave an inhibition of -0.151%. Work on `C[C@@H]1CN([C@@H](C)CO)C(=O)Cc2cc(NC(=O)Nc3ccc(F)cc3)ccc2O[C@@H]1CN(C)S(=O)(=O)c1ccccc1` yielded an inhibition of 2.95%. `CO[C@@H]1CN(C)C(=O)c2cc(NC(=O)Nc3cc(F)ccc3F)ccc2OC[C@@H](C)N(C)C[C@H]1C` was tested, and the inhibition was 11.6%. `C[C@H](CO)N1C[C@H](C)[C@@H](CN(C)Cc2ccc(Cl)c(Cl)c2)Oc2c(NC(=O)Nc3ccccc3)cccc2C1=O` showed an inhibition of 6.91%. In the case of `Cc1cc(C(=O)NC2CCN(Cc3ccccc3)CC2)n[nH]1`, the inhibition was -0.213%. `C=CCNC(=S)N/N=C/c1ccc(C)s1` was tested, and the inhibition was 3.54%. `CNC[C@@H]1OCCCC[C@H](C)Oc2ccc(NC(=O)Nc3ccc(OC)cc3)cc2C(=O)N([C@H](C)CO)C[C@@H]1C` showed an inhibition of -2.24%. For `C[C@@H]1CN([C@@H](C)CO)C(=O)c2cc(NS(=O)(=O)c3cccs3)ccc2O[C@H]1CN(C)CC1CCCCC1`, the inhibition was 54.3% (active). `Cc1noc(C)c1NC(=O)Nc1ccc2c(c1)CC(=O)N([C@@H](C)CO)C[C@@H](C)[C@H](CN(C)Cc1ccc(Oc3ccccc3)cc1)O2` gave an inhibition of 15.6%. `COc1ccc(S(=O)(=O)N2C[C@@H](O)COC[C@H]3O[C@H](CC(=O)N[C@H]4CCN(Cc5ccccc5)C4)CC[C@@H]32)cc1` showed an inhibition of -2.17%. `COc1ccc(NC(=O)N2C[C@H](O)COC[C@H]3O[C@@H](CC(=O)N4CCN(C)CC4)CC[C@@H]32)cc1` was tested, and the inhibition was 0.747%. With `CNC[C@H]1Oc2cc(C#Cc3ccccn3)ccc2S(=O)(=O)N([C@H](C)CO)C[C@@H]1C` the inhibition was 47.7% (active). `Cc1noc(C)c1NC(=O)Nc1ccc2c(c1)C(=O)N([C@@H](C)CO)C[C@H](C)[C@@H](CN(C)Cc1ccncc1)OCCCC[C@@H](C)O2` was tested, and the inhibition was -0.402%. Molecule `CCOC(=O)c1cn[nH]c1NC(=S)Nc1ccccc1` has an inhibition of -4.6%.
